# Assay outcomes (PubChem BioAssay)
# VP16 counter = Gal4-VP16 reporter inhibition counter-screen; Drosophila S2 Gal4-VP16 UAS-luciferase, luminescence, 20 h; Potency, µM (top dose mostly 53.6 µM), for inactives: top-dose activity, negative = inhibition, actives largely listed as inhibitors; 310,000 tested, 3.5% active; AID 2546;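 also: Gal4-VP16 expression switched on by copper sulfate through the metallothionein promoter; % is scaled to controls: 0 for no effect and ±100 for the full control effect; nearly all actives have a fitted effect of over 50% in size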
# PINK1 expr mod = changes PINK1 expression | Potency, µM (highest dose often 76.6 µM), inactives show at the top dose activation (PINK1 increase), most hits filed as activators | PINK1 immunofluorescence, high-content cytometry, 24 h | 410,000 tested, 0.2% active; active = well fitted activation curve with a large enough effect; inconclusive = small, poorly fitted or top-dose-only effect; cell line not stated here; also: % of control where 0% means no effect; nearly all actives have a fitted effect of over 65% in size
#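 A stable cell line was treated with compounds at 5 concentrations for 24 hours, with CCCP as control. PINK1 levels and mitochondrial localization were measured by immunofluorescence with mitochondrial, cell and nuclear markers after fixation, read by laser-scanning cytometry.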
# ClpP mod = qHTS Assay for Activators of ClpP. ATP-dependent Clp protease proteolytic subunit (Bacillus subtilis (strain 168)), P80244. purified B. subtilis ClpP, FRET peptide cleavage, 20 min. Potency, µM (series often up to 57.5 µM), for inactives: at the top dose activity change, negative = active. 340,000 tested, 1.9% active. AID 651965, 2013; active = well fitted falling curve with a large enough effect; inconclusive = small, poorly fitted or top-dose-only effect; inactive = no such curve, though single readings can be large or run the other way; also: the source files actives as falling curves though it sought activators and does not explain the sign; nearly all actives have a fitted effect of over 65% in size
#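 ClpP 10 microg/mL final, pH 8 Tris/KCl buffer with BSA, glycerol, Tween-20; compound pinned in; FRET-FV substrate; RT 20 min; Ex320/Em430; ΔFRET vs ADEP 5.8 microM, DMSO, no enzyme.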
# Sfp inh = Sfp phosphopantetheinyl transferase inhibition; Q9F4F7; Biochemical Sfp PPTase activity, qHTS; Potency, µM, inactives show largest response in the series, negative = inhibition, most hits filed as inhibitors; 310,000 tested, 3.5% active; AID 1490;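 also: the enzyme is Sfp with the accession as filed and its product quenches rhodamine fluorescence; 0% = enzyme reaction without inhibitor and -100% = no enzyme wells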
#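 Fluorescence-quenching assay: 15 nM Sfp-PPTase preincubated 15 min at room temperature with compound, then 5 uM rhodamine-CoA and 12.5 uM BHQ-2-labelled YbbR peptide added. Fluorescence (ex 525/em 598 nm) read at start and after 30 min; difference gives rate.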
# RORg inh = ROR gamma (mouse) transcription inhibition. P51450. Drosophila S2 Gal4-RORgamma UAS-luciferase reporter, 20 h. Potency, µM (doses to about 53.6 µM), for inactives: top-dose activity change, negative = inhibition, actives largely listed as inhibitors. 310,000 tested, 5.4% active. AID 2551; also: % is scaled to controls: 0 for no effect and ±100 for the full control effect; nearly all actives have a fitted effect of over 60% in size
#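 Using a luciferase readout, inhibitors were identified by reduced reporter activity in Drosophila cells coexpressing a copper-inducible Gal4–ROR gamma fusion and UAS-driven Photinus luciferase, incubated 20 hr after 700 uM copper sulfate.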
# Epigenetic derep = epigenetic control regulation, reporter derepression. murine LDR cells, GFP reporter derepression, 30 h. Potency, µM (doses to about 53.9 µM), for inactives: top-dose GFP activation, most hits filed as activators. 280,000 tested, 0.2% active; also: % of control where 0% means no effect; nearly all actives have a fitted effect of over 60% in size
#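 Reporter derepression read as number of fluorescent GFP-positive objects, 20-120 um in size, counted by laser-scanning cytometer. Mouse LDR line with an epigenetically silenced CMV-GFP locus; compound incubation 30 h, 37 C.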
# Active calls of the source: *; ? = inconclusive; nt = no result given; [ ] = dose if it differs, or a comment. Rows were chosen to be rich in hits. Some 8.1% of all compounds tested hit in one or more screens of this group. Unless noted, calls follow the shape of the dose curve; as a rule, active = well fitted curve in the direction sought with a large enough effect; inconclusive = small, poorly fitted or top-dose-only effect, or another doubt; inactive = no such curve, though single readings can be large; an effect the other way counts as inactive or inconclusive. Potency is read from the fitted curve at half-maximal effect.
SMILES,VP16 counter,PINK1 expr mod,ClpP mod,Sfp inh,RORg inh,Epigenetic derep
CCOC(=O)Cc1csc(NC(=S)NC(=O)c2ccccc2Br)n1,3.98µM*,2.1%,-3.7%,-94.2%,5.62µM*,-1.9%
O=C(NC(=S)Nc1ccccc1Br)C1CCC1,5.01µM*,3.5%,-2.7%,4.3%,3.16µM*,nt
Cc1ccc(C(=O)O/N=C(\N)c2ccccn2)c(C)c1,6.31µM*,-1.9%,-0.1%,15.7%,?,nt
COC(=O)c1sc2ccccc2c1S(=O)(=O)N1CCN(c2ccc(C(C)=O)cc2)CC1,nt,1.0%,-6.6%,nt,nt,0.8%
Cc1cccc(N2C(=O)N(CC(=O)C(C)(C)C)c3ccccc3S2(=O)=O)c1C,nt,0.9%,-0.8%,nt,nt,-0.5%
Cc1ccc(S(=O)(=O)N[C@H]2COC(=O)C/C=C\[C@H](C)[C@@H](NS(=O)(=O)c3ccc(C)cc3)COC(=O)C/C=C\[C@@H]2C)cc1,-6.4%[10 µM],nt,nt,10.5%,-3.3%[10 µM],0.8%[10.1 µM]
CCN(CC)c1ccc(-n2cc3c(=O)n(C)c(=O)n(C)c3c2)cc1,1.5%,-2.7%,35.5µM*,-11.6%,39.5%,0.0%
N#C/C(=C\c1cccc(Br)c1)C(=O)N1CCCCC1,?,-1.7%,nt,-1.4%,2.51µM*,nt
COc1ccc(C)cc1NC(=O)CCS(=O)(=O)c1cc2c3c(c1)CCN3C(=O)CC2,nt,1.2%,0.2%,nt,nt,-0.5%
O=C(N/N=C/C=C/c1ccccc1)c1cccc(Br)c1,5.01µM*,-1.2%[38.3 µM],-1.9%,?,1µM*,-0.9%
COc1cccc(/C=N/NC(=O)CNC(=O)c2ccc3c(c2)OCCO3)c1O,4.47µM*,-0.3%,-3.0%,8.1%,0.631µM*,1.1%
CCOC(=O)CN1C(=O)S/C(=C\c2ccc(-c3cccc(C(=O)O)c3C)o2)C1=O,nt,-1.3%,nt,nt,nt,nt
C[N+]1(CC(=O)c2ccc3c(c2)CCCC3)CCOCC1,nt,0.5%,4.8%,nt,nt,nt
COc1ccc(NC(=O)Cn2cc(C(=O)c3ccccc3OC)c(=O)c3ccc(C)nc32)cc1OC,nt,2.3%,-4.7%,nt,nt,-1.8%
Cc1nnc(NC(=O)c2sc3nc(-c4cccs4)cc(C(F)(F)F)c3c2N)s1,?,-1.1%,-6.8%,-0.9%,3.98µM*,8.5%
Cc1ccc(C(=O)N/N=C/C2=Cc3ccccc3OC2C)cc1 (stereo not drawn),?,4.8%,-0.9%,15.4%,3.16µM*,0.0%
CC(=NCCCn1ccnc1)c1c(-c2ccccc2)[nH]n(-c2nc3ccccc3s2)c1=O,11.4%,-4.2%,-2.3%,0.8%,12.4%,1.6%
CC(=O)Nc1ccc(C(=O)Nc2ccc(S(=O)(=O)Nc3nccc(C)n3)cc2)cc1,-3.9%,0.3%,-0.5%,4.6%,10.5%,nt
CC(C)Cn1c(-c2cccs2)nc2ccccc21,?,-2.1%,50.0%,5.3%,-27.3%,-1.0%
COc1ccccc1-c1nnc(SC2CCc3ccccc3NC2=O)s1 (stereo not drawn),-8.7%,-1.2%[38.3 µM],22.4µM*,11.5%,?,-1.0%
COC(=O)c1ccc(Cn2c(=O)cc(C)c3c(C)nn(C)c32)cc1,nt,2.9%,-9.3%,nt,nt,0.8%
CC(=O)NCCN=Cc1sc2ccccc2c1O,-13.1%,-0.9%,1.9%,-10.8%,-1.6%,-0.9%
NNc1nc2ccccc2nc1C(F)(F)F,-1.0%,0.0%,nt,-23.7%,-44.0%,-1.3%
COc1ccc(-c2nc3ccccc3n2Cc2ccc(Cl)cc2)cc1,nt,25.6%,4.1%,nt,nt,0.9%
O=C1CC2(CCN(C(=O)C3CC(=O)N(c4ccccc4)C3)CC2)Oc2ccccc21 (stereo not drawn),nt,2.6%,31.6µM*,nt,nt,nt
SMILES,VP16 counter,PINK1 expr mod,ClpP mod,Sfp inh,RORg inh,Epigenetic derep
CSc1nc(NCC(C)O)c2c3c(sc2n1)CN(C)CC3 (stereo not drawn),-5.4%,0.2%,4.2%,21.2%,7.2%,nt
CCCCCOC(=O)CSc1nc2sc3c(c2c(=O)n1Cc1ccccc1)CC(C)(CC)OC3 (stereo not drawn),nt,-0.2%,-8.7%,nt,nt,-0.8%
COc1cc(C(=O)O)nc2ccccc12,3.1%,3.3%,0.3%,63.1µM*,?,-0.9%
N#CCCN(Cc1ccccc1)C(=S)NC(=O)c1ccccc1,0.708µM*,?,-0.7%,-26.7%,0.355µM*,1.8%
Cc1ccc(C)c(NNC(=O)C(=O)NNc2cc(C)ccc2C)c1,-1.1%,5.6%,-8.6%,15.2%,-4.5%,-1.4%
c1ccc2c(c1)ncn2CCC1CCCCC1,-90.8%,7.2%[38.3 µM],0.8%,1.9%,7.94µM*,-1.1%
Cc1[nH]c2ccc(-c3n[nH]c(=S)n3-c3ccccc3)cc2c1C,?,-0.5%,-29.3%,-10.6%,7.94µM*,0.0%
COc1ccc(N2CCN(S(=O)(=O)c3ccc(F)c(C(=O)Nc4ccccc4Cl)c3)CC2)cc1,nt,9.4%,-0.9%,nt,nt,3.2%
CCOc1ccccc1C(=O)Nc1c(C(=O)Nc2ccc(F)cc2)oc2ccccc12,nt,5.6%,31.6µM*,nt,nt,-2.3%
COC(=O)c1c(C)oc2ccc(N(C(=O)c3ccncc3)S(=O)(=O)c3ccccc3)cc12,?,3.8%,-1.0%,-6.6%,-27.1%,-1.1%
COc1ccc(NC(=O)/C=C/c2ccc(C)o2)cc1S(=O)(=O)N1CCOCC1,0.8%,1.9%,-0.9%,50.1µM*,?,0.0%
O=C(Nc1ccc[n+](CC(=O)c2cccc3ccccc23)c1)c1ccccc1,11.2µM*,-1.9%,-6.7%,56.2µM*,?,0.9%
CCCn1cc(S(=O)(=O)c2ccccc2)c(=O)c2cc(F)c(N3CCCC(C)C3)cc21 (stereo not drawn),nt,-1.0%,-22.8%,nt,nt,-1.2%
CCOC(=O)c1c(NC(=O)CNCCO)sc(C)c1C,-17.5%,-1.8%,-22.9%,-4.5%,?,-4.2%
Cc1cc(N2CCC(C(=O)Nc3ccc(F)cc3C)CC2)n2nc(C)c(-c3ccc(Cl)cc3)c2n1,nt,6.5%,1.5%,nt,nt,-1.1%
O=C(Nc1ccc(S(=O)(=O)N2CCCC2)cc1)c1ccc(CN2CCc3ccccc3C2)cc1,1.41µM*,1.8%,-22.1%,25.6%,5.62µM*,-1.0%
C=CCc1cccc(/C=N/NC(=O)c2ccccc2Br)c1O,3.98µM*,18.2%,5.8%,0.7%,1.41µM*,-0.2%
Cc1ccc(NC(=O)CSc2ccc(-c3ccco3)nn2)c(C)c1,3.3%,0.2%,nt,56.2µM*,38.6%,1.1%
